IL-1B inflam inh – inhibitors of inflammasome signaling (IL-1 beta secretion). THP-1 LPS/ATP IL-1B secretion, AlphaLISA, 16 h; stronger effect = lower value. hit rate 4.7% among 360,000. activity change, % at 57.5 µM; in the data active = activity change below about -50%; inconclusive = mostly about -30% to -49%; also: % is scaled to controls: 0 for no effect and ±100 for the full control effect
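Secreted IL-1B measured by AlphaLISA bead assay after 16 h compound exposure of THP-1 cells; compounds (final up to 57.5 uM) added 1 h before LPS (250 ng/mL) and ATP (1.25 mM) stimulation; lower signal means less secretion.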
TGFb inhibitor – blocks TGF-b signaling; HepG2 CAGA-GFP TGF-b/SMAD3 reporter, GFP fluorescence, 18 h; TGF-beta stimulated, 500 pg/mL final; Potency, µM (titrated, usually from 46.1 µM), without a hit: at the highest dose activity, negative = inhibition, actives largely listed as inhibitors; hit rate 1.2% among 410,000; AID 588855; also: potency is read from the fitted curve at half-maximal effect; % is scaled to controls: 0 for no effect and ±100 for the full control effect; nearly all actives have a fitted effect of over 65% in size
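HEPG2 CAGA-GFP reporter cells (1000/well, DMEM with 1% FBS) received compounds, then recombinant TGF-beta at 500 pg/mL final for 18 hours at 37 degrees C. Per-cell GFP summed per well was normalised to unstimulated and stimulated DMSO controls before curve fitting.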
TDP1 inh – TDP1 (human) enzyme inhibition; recombinant TDP1, AlphaScreen DNA substrate cleavage; hit rate 0.28% among 350,000; Q9NUW8; AID 485290; Potency, µM (series often up to 130 µM), for the others: at the top dose activity change, negative = inhibition, most hits filed as inhibitors; also: potency is read from the fitted curve at half-maximal effect; % is scaled to controls: 0 for no effect and ±100 for the full control effect; nearly all actives have a fitted effect of over 40% in size
Target sequence (Q9NUW8 whole entry, looked up): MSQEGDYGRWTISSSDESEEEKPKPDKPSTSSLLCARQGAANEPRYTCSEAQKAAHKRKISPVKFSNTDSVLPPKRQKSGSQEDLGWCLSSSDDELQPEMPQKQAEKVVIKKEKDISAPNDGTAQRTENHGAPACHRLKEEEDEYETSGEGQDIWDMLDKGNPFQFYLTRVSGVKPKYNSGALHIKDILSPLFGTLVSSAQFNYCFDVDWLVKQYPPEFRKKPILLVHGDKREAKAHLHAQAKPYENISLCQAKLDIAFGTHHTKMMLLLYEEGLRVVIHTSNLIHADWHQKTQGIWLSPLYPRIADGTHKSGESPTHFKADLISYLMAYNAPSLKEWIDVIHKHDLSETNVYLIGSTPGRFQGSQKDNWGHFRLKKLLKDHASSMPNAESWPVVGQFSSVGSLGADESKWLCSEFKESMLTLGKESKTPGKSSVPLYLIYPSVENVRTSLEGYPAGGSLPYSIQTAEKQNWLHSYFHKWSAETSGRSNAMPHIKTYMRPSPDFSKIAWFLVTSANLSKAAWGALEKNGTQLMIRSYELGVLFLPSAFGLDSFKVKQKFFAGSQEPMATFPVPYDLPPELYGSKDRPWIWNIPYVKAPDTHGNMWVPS
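Recombinant E. coli-expressed Tdp1 (1 nM) preincubated with compound 15 min at RT, then 5'-biotin/3'-phosphotyrosine-FITC DNA substrate (15 nM) added for 5 min. AlphaScreen beads (10 ug/ml) added, 10 min RT; tyrosine-FITC cleavage read as signal loss.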
HepG2 tox – kills HepG2 cells in TGF-b inhibitor counter-screen. Potency, µM (highest dose often 46.1 µM), without a hit: at the highest dose activity change, negative = cytotoxicity, actives largely listed as cytotoxic. HepG2 CAGA-GFP viability, ATP luminescence, 18 h. hit rate 0.76% among 410,000. AID 588856; also: potency is read from the fitted curve at half-maximal effect
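CellTiter-Glo luminescence gave cytotoxicity after 18 hours at 37 degrees C. The cells were HepG2 CAGA-GFP in 1% FBS DMEM, stimulated with 500 pg/mL TGF-beta after compound addition. %Activity was normalised to no-cell wells (complete cell-killing) and DMSO (no toxicity), and curves were fitted and classified.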
TDP1 cell noCPT – qHTS for Inhibitors of human tyrosyl-DNA phosphodiesterase 1 (TDP1): qHTS in cells in absence of CPT. DT40 Tdp1-/- hTDP1 cells, no CPT, ATP luminescence, 48 h. Potency, µM (highest dose often 46.2 µM), inactives show at the highest dose activity change, negative = growth inhibition, most hits filed as inhibitors. hit rate 15% among 420,000. AID 686978, 2013; also: potency is read from the fitted curve at half-maximal effect; % is scaled to controls: 0 for no effect and ±100 for the full control effect; nearly all actives have a fitted effect of over 55% in size
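Chicken DT40 Tdp1-/- cells stably complemented with human TDP1 were seeded at 400 cells/well with DMSO in place of 20 nM camptothecin. After compound pinning, cells grew at least 48 hr at 37 °C; viability read by CellTiter-Glo luminescence.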
DT40 TDP1 CPT – DT40-hTDP1 cell growth loss with CPT | Potency, µM (top dose mostly 46.2 µM), for the others: top-dose activity change, negative = growth inhibition, hits mostly inhibitors | hit rate 12% among 420,000 | chicken DT40 Tdp1-/-;hTDP1 cells + 20 nM CPT, ATP luminescence, 48 h | AID 686979; also: potency is read from the fitted curve at half-maximal effect; % is scaled to controls: 0 for no effect and ±100 for the full control effect; nearly all actives have a fitted effect of over 55% in size
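Cell growth measured by CellTiter-Glo luminescence after a minimum 48 h, 37 C compound exposure with 20 nM CPT in Tdp1-knockout DT40 cells stably expressing hTDP1, seeded 400/well; qHTS titration format.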
* hit, by the source's call; ? = inconclusive; . = no result given; ! = not confirmed by another sample; [ ] = another dose, or the depositor's remark. Shown are actives, neighbours in structure and some others; about 18% of the full set was active somewhere. Unless noted, calls follow the shape of the dose curve; as a rule, active = well fitted curve in the direction sought with a large enough effect; inconclusive = small, poorly fitted or top-dose-only effect, or another doubt; inactive = no such curve, though single readings can be large; an effect the other way counts as inactive or inconclusive.

SMILES | IL-1B inflam inh | TGFb inhibitor | TDP1 inh | HepG2 tox | TDP1 cell noCPT | DT40 TDP1 CPT
CC(C)CC(=O)C1=C(O)C(=O)N(Cc2ccccc2)C1c1ccccc1 (stereo not given) | 6 | -2% | . | -1% | ? | -2%
O=C(CN1C(=O)c2ccccc2C1=O)NC1CCC(O)CC1 (stereo not given) | 19 | ? | 1% | 12% | 11% | 6%
COC(=O)c1ccc(CSc2ccc3nnc(-c4ccc(OC)c(OC)c4)n3n2)o1 | 0 | 6% | . | 26% | 10µM* | ?
O=C(NNC(=S)NC(=O)c1cccnc1)c1ccc(F)cc1 | -3 | 36% | -3% | 22% | ? | -26%
Cc1ccc2[nH]c(=O)c(CN(CC3CCCO3)C(=S)Nc3ccccc3)cc2c1 (stereo not given) | -24 | -8% | 8% | -1% | 15µM* | 13µM*
CCOc1ccc(/C=C/c2[nH]c(=O)[nH]c(=O)c2[N+](=O)[O-])cc1 | 16 | -7% | . | 6% | -1% | -9%
CCOc1cccc2cc(C(=O)NCc3ccccc3)c(=N)oc12 | -28 | -2% | . | -10% | ? | ?
CC(=O)c1ccc(N2CCN(C(=O)C3CCN(S(=O)(=O)c4ccc(Br)s4)CC3)CC2)cc1 | . | ? | 2% | -1% | 16µM* | ?
O=C(Nc1ccccc1)c1ccc(-c2ccc([N+](=O)[O-])cc2)o1 | -64* | -19% | -17%[0.0935 µM] | -19% | ? | -24%
COc1ccc(CNC(=O)C(=O)Nc2ccc(OC)cc2OC)cc1 | . | 1% | -3%[12.3 µM] | 3% | -15% | -9%
Cc1ccc(-n2ncc(C(=O)N3CCN(C4CCCCC4)CC3)c2C2CCN(C(=O)OC(C)(C)C)CC2)cc1 | . | -5% | 1% | -5% | ? | ?
COc1cc(C)c(S(=O)(=O)NCc2cccnc2)cc1C | 15 | 1% | . | 0% | 16% | -2%
Cc1ccc(C)c(N2CCN(c3nnnn3-c3ccccc3)CC2)c1 | 29 | 0% | 2% | -1% | ? | ?
CCOC(=O)[C@H](CS)NCCN[C@@H](CS)C(=O)OCC | . | . | . | . | -7% | 2%
CC(=O)c1ccc(N(CC(=O)NC2CCCCC2)C(=O)c2csnn2)cc1 | -3 | 18% | 1% | 0% | ? | 0%
COc1ccc(-c2nc(NC(C)=O)sc2-c2ccc(OC)cc2)cc1 | 54 | 6% | 6% | 1% | -27% | 1%
Cc1ccccc1CN1[C@@H](Cc2ccccc2)COCCS1(=O)=O | -14 | ? | . | 6% | ? | ?
O=C(Nc1ccc(N2CCCC2)c(S(=O)(=O)Nc2cccc(C(F)(F)F)c2)c1)c1cccs1 | ? | ? | 1% | 15% | 15µM* | ?
CC1CCCC(C)N1CC(O)COC1CCC(C(C)(C)C)CC1 (stereo not given) | 0 | ? | . | -50% | 21µM* | 23µM*
Cc1cccc2c(C(=O)N3CCN(c4ccccc4)CC3)cc(-c3ccncc3)nc12 | 6 | ? | 3% | 7% | 2.9µM* | 2.6µM*
COc1cc2oc(=O)cc(-c3cccc(-c4cccc(C)c4)c3)c2c(OC)c1OC | 28 | ? | -3%[56.1 µM] | -47% | 23µM* | ?
N=c1sccn1CC(=O)NC(c1ccccc1)c1ccccc1 | -52* | -7% | 5% | -2% | ? | ?
CCN(C(=O)c1cc2c(=O)n3cccc(C)c3nc2s1)c1ccc(C)c(C)c1 | . | 1% | -1% | -3% | ? | 14%
Cc1csc(NC(=O)C2CC(=O)N(Cc3ccco3)C2)n1 (stereo not given) | 23 | -5% | 3% | 7% | -1% | 3%
CCOC(=O)CC(NC(=O)c1cc2cc(Cl)ccc2oc1=O)c1ccc(C)cc1 (stereo not given) | . | 1% | 2% | -18% | . | .
SMILES | IL-1B inflam inh | TGFb inhibitor | TDP1 inh | HepG2 tox | TDP1 cell noCPT | DT40 TDP1 CPT
O=C(N/N=C/c1c[nH]c2ccccc12)c1sc2ccccc2c1Cl | -28 | -3% | 11% | -15% | ? | -3%
O=C(Nc1nnc(-c2cccs2)o1)c1cccc(F)c1 | 65 | -22% | . | -17% | 7.3µM* | 4.6µM*
CCOc1ccc(-c2cc(C(=O)Nc3ccc(C)c(NS(C)(=O)=O)c3)[nH]n2)c(C)c1 | -2 | -20% | . | -29% | ? | 18µM*
C=CCOC(=O)C1=C(C)NC(C)=C(C(=O)OCC=C)C1/C=C/c1ccccc1 | -69* | ? | -9% | 13µM* | ? | ?
CN1[C@@H]2CC[C@H]1CC(OC(c1ccccc1)c1ccccc1)C2 (stereo not given in full) | . | . | 2% | . | 21µM*! | 7.5µM*
O=C(CSc1n[nH]c(-c2ccccc2Cl)n1)NCCc1ccccc1 | . | ? | 5% | -16% | 21µM* | 9.2µM*
Cc1cc(C)cc(C(=O)NCc2nc(-c3cccc(NC(=O)c4ccccn4)c3)oc2C)c1 | . | . | . | . | -11% | 0%[9.04 µM]
O=C(N[C@@H](CCC/[N+]([O-])=C/c1ccccc1)C(=O)O)OCc1ccccc1 | 33 | 25% | . | -2% | 9% | 0%
COc1ccc(-c2cn3c(C)c(C(=O)N4CCc5ccccc5C4)sc3n2)cc1 | 54 | -21% | . | -28% | 21µM* | 18µM*
CCOC(=O)Cc1csc(NC(=O)c2ccc(C)o2)n1 | 7 | -4% | 1% | -2% | -7% | 0%
COc1ccc2c(c1)c1c(c(=O)n(-c3cccc(C)c3)c(=O)n1CC(=O)NCc1ccc(C)cc1)n2C | . | ? | 3% | -6% | ? | ?
CCOC(=O)C1(C)C=C(Nc2cccc(OC)c2)C(=O)N1c1ccccc1 (stereo not given) | . | 0% | 1% | -15% | -22% | -9%
COc1cc(CCCN2C(=S)NC[C@@H]2c2ccccc2)cc(OC)c1OC | 1 | -19% | 4% | 0% | 16µM* | 26µM*
CC(=O)Nc1ccc(Nc2nc(-c3ccccc3)nc3ccccc23)cc1 | ? | 0% | -3% | -29% | 23µM* | 18µM*
CC(C)n1c(=O)c2ccccc2n1CC(=O)N1CCOCC1 | 0 | . | . | . | -19% | 3%
CN(C(=O)COc1ncnc2ccccc12)C1CCCCC1 | 6 | 0% | 0% | -3% | -14% | -4%
COc1ccc(OC)c(CCNC(=O)C(C)n2c(C)c3cnn(-c4ccccc4)c(=O)c3c2C)c1 (stereo not given) | . | -15% | 8% | -19% | ? | 21µM*
CC(NNC(=S)N1CCN(c2ccccn2)CC1)c1nccc2ccccc12 (stereo not given) | -101* | ? | . | -12% | 0.018µM* | 0.0092µM*
CC(C)(C)c1ccc(-c2n[nH]c(=S)n2C2CCCC2)cc1 | -7 | ? | 8% | -83% | 16µM* | ?

From PubChem
